Results reported in PubChem BioAssay (Tox21).
Records with an inconclusive call do not appear. The source made the active and inactive calls. Unless noted, the call rests on the fitted dose curve.

Legend:
[1] = qHTS assay to identify small molecule antagonists of the sonic hedgehog signaling (Shh) pathway (AID 1259369); details: NIH/3T3 Gli1-Luc reporter, Shh antagonist, luminescence 24 h; series mostly up to 92.4 µM; further: nearly all actives have a fitted effect of over 45% in size
Summary of the method: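 Cells are plated and held 4hr at 37 C, compounds (DMSO) are pinned in, conditioned medium is added to stimulate the pathway, and after 24hr luciferase reagent is added for 30min before luminescence is read.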

[2] = biological target: Estrogen receptor beta (Homo sapiens) (UniProt Q92731); assay: qHTS assay to identify small molecule agonists of the estrogen receptor beta (ER-beta) signaling pathway (AID 1259377; active means well fitted activation curve with a large enough effect in the signal ratio in the repeat runs, not every such curve was filed as active; the % refers to the signal ratio); details: ER-beta-UAS-bla HEK293T, beta-lactamase FRET ratio, 16 h; series mostly up to 92.4 µM
Summary of the method: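 Reporter cells (HEK293T, ER-beta-UAS-bla) receive compounds or DMSO after a 6 hr pre-incubation. They then incubate 16 hr at 37C/5% CO2, and fluorescence from LiveBLAzer B/G substrate is measured after 2 hours at room temperature.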

[3] = qHTS assay to identify small molecule agonists of the androgen receptor (AR) signaling pathway in the presence of an antagonist - cell viability counter screen (AID 1259379; active means well fitted curve in the direction sought with a large enough effect in the repeat runs; an effect the other way counts as inactive or inconclusive;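 further: MDA-kb2 human breast cancer cells carrying an MMTV luciferase reporter; nearly all actives have a fitted effect of over 25% in size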); details: MDA-kb2 viability, CellTiter-Fluor, 16 h; series mostly up to 92.4 µM
Summary of the method: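 Cytotoxicity is assessed by CellTiter-Fluor in MDA-kb2 cells carrying an MMTV-driven luciferase reporter. Cells receive 3.0uM nilutamide plus compounds at 15 concentrations and incubate 16 hr at 37C without CO2 before fluorescence reading.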

[4] = qHTS assay to identify small molecule agonists of the estrogen receptor beta (ER-beta) signaling pathway - cell viability counter screen (AID 1259380; active means well fitted curve in the direction sought with a large enough effect in the repeat runs; an effect the other way counts as inactive or inconclusive; further: nearly all actives have a fitted effect of over 30% in size; further: potency means the concentration at half of the fitted maximal effect); details: ER-beta-bla HEK293T viability, CellTiter-Glo luminescence, 16 h; series mostly up to 92.4 µM
Summary of the method: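 Cytotoxicity is measured in parallel with the reporter screen: after 16 hr compound exposure at 37C and a 2 hr LiveBLAzer step, CellTiter-Glo is added to the same ER-beta-UAS-bla HEK293T wells and luminescence read after 30 min.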

[5] = qHTS assay to identify small molecule antagonists of the estrogen receptor beta (ER-beta) signaling pathway - cell viability counter screen (AID 1259382; active means well fitted curve in the direction sought with a large enough effect in the repeat runs; an effect the other way counts as inactive or inconclusive; further: nearly all actives have a fitted effect of over 55% in size); details: ER-beta-UAS-bla HEK293T viability, CellTiter-Glo luminescence, 16 h; series mostly up to 92.4 µM
Summary of the method: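 Cytotoxicity counter screen multiplexed with the beta-lactamase antagonist assay: GripTite HEK293T ER-beta-bla cells were treated 16 hr with test chemicals in the presence of 1nM 17-beta-estradiol, and viability was measured by CellTiter-Glo.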

[6] = qHTS assay to identify small molecule agonists or antagonists of the thyroid stimulating hormone receptor (TSHR) signaling pathway - wild type cell line counter screen (AID 1259384); details: HEK293 wild type, cAMP HTRF counter-screen, stronger effect = higher value; series mostly up to 92.4 µM
Summary of the method: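 Wild-type Hek293 cells, 800/well, 18 h at 37C, then compound with Ro20-1724 for 30 min RT. cAMP by HTRF (cAMP-d2/anti-cAMP cryptate), 1 h RT, fluorescence read. 15 concentrations, triplicates.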

[7] = biological target: Thyrotropin receptor (Homo sapiens) (UniProt P16473); assay: qHTS assay to identify small molecule antagonists of the thyroid stimulating hormone receptor (TSHR) signaling pathway (AID 1259385); details: TSHR-HEK293 cAMP HTRF, TSH-stimulated antagonist mode; series mostly up to 92.4 µM; further: nearly all actives have a fitted effect of over 20% in size
Summary of the method: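 TSHR-HEK293 cells (800/well) plated 18 h, then compounds with Ro20-1724 and TSH at 1.5 ng/mL final, 30 min at room temperature. cAMP quantified by HTRF (cAMP-d2/anti-cAMP-cryptate, 1 h); 15 concentrations in triplicate.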

[8] = biological target: Progesterone receptor (Homo sapiens) (UniProt P06401); assay: qHTS assay to identify small molecule agonists of the progesterone receptor (PR) signaling pathway (AID 1346784); details: PR-UAS-bla HEK293T, beta-lactamase FRET ratio, 16 h; series mostly up to 92.4 µM; further: nearly all actives have a fitted effect of over 30% in size; further: potency means the concentration at half of the fitted maximal effect
Summary of the method: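 Reporter assay, GripTite PR-UAS-bla HEK 293T cells: 16 hr exposure to DMSO-dissolved compounds at 37C, 5% CO2, in steroid-depleted (2% charcoal-stripped FBS) medium; beta-lactamase measured by FRET fluorescence.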

[9] = biological target: Progesterone receptor (Homo sapiens) (UniProt P06401); assay: qHTS assay to identify small molecule antagonists of the progesterone receptor (PR) signaling pathway (AID 1346795; active means well fitted inhibition curve with a large enough effect in the signal ratio in the repeat runs, not every such curve was filed as active; the % refers to the signal ratio); details: PR-UAS-bla HEK293T, beta-lactamase FRET ratio, 16 h; series mostly up to 92.4 µM
Summary of the method: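 Stimulus R5020 at 1 nM final; cells HEK293T PR-UAS-bla; medium with 2% charcoal-stripped FBS; compound exposure 16 hr at 37C, 5% CO2; detection by FRET beta-lactamase substrate, 2 hr, room temperature.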

[10] = qHTS assay to identify small molecule agonists of the progesterone receptor (PR) signaling pathway - cell viability counter screen (AID 1346799); details: PR-UAS-bla HEK293T viability, CellTiter-Glo luminescence, 16 h; series mostly up to 92.4 µM; further: nearly all actives have a fitted effect of over 45% in size; further: potency means the concentration at half of the fitted maximal effect
Summary of the method: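 Multiplexed viability read: CellTiter-Glo luminescence, 30 min RT, following LiveBLAzer FRET measurement on PR-UAS-bla HEK293T cells exposed to compounds 16 hr.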

[11] = qHTS assay to identify small molecule antagonists of the TGF-beta/Smad signaling pathway - cell viability counter screen (AID 1346824; active means well fitted curve in the direction sought with a large enough effect in the repeat runs; an effect the other way counts as inactive or inconclusive; further: nearly all actives have a fitted effect of over 50% in size); details: SBE-bla HEK293T viability, CellTiter-Glo luminescence; series mostly up to 76.8 µM
Summary of the method: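 SBE-bla HEK 293T cells, incubated overnight, then compound plus 0.25 ng/mL TGF-beta1 (stock added) for 5 hr at 37 C. Viability was read in the same wells by CellTiter-Glo luminescence after 30 min at room temperature.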

[12] = qHTS assay to identify small molecule agonists of the TGF-beta/Smad signaling pathway - cell viability counter screen (AID 1346829; active means well fitted curve in the direction sought with a large enough effect in the repeat runs; an effect the other way counts as inactive or inconclusive; further: top concentration of the series differs between compounds; nearly all actives have a fitted effect of over 45% in size); details: SBE-bla HEK293T viability, CellTiter-Glo luminescence, 5 h; series mostly up to 76.8 µM
Summary of the method: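 SBE-bla HEK 293T cells plated overnight, compound exposure 5 hr at 37 C. Viability read in the same wells by CellTiter-Glo luminescence after 30 min at room temperature, following the beta-lactamase read.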

[13] = qHTS assay to identify small molecule agonists of the TGF-beta/Smad signaling pathway (AID 1346859; active means well fitted activation curve with a large enough effect in the signal ratio in the repeat runs, not every such curve was filed as active; the % refers to the signal ratio); details: SBE-bla HEK293T, TGF-beta/Smad beta-lactamase reporter, 5 h; series mostly up to 76.8 µM
Summary of the method: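 Screening used HEK 293T SBE-bla cells at 4,000/well. Test agents: 5 hr, 37 C. Detection: FRET substrate, 2 hr RT, then excitation 405 nm with emissions at 460 and 530 nm.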

[14] = biological target: Thyrotropin-releasing hormone receptor (Homo sapiens) (UniProt P34981); assay: qHTS assay to identify small molecule antagonists of the thyrotropin-releasing hormone receptor (TRHR) signaling pathway (AID 1346877; active means well fitted inhibition curve with a large enough effect in the repeat runs, not every such curve was filed as active); details: TRHR-HEK293, TRH-induced calcium fluorescence, antagonist mode; series mostly up to 51.3 µM
Summary of the method: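 Antagonism is measured as suppression of the calcium response to 1 nM TRH in TRHR-HEK293 cells that have been dye-loaded for 2 h at 37 °C after overnight plating. Each compound is tested at 15 concentrations in triplicate.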

[15] = biological target: Thyrotropin-releasing hormone receptor (Homo sapiens) (UniProt P34981); assay: qHTS assay to identify small molecule agonists of the thyrotropin-releasing hormone receptor (TRHR) signaling pathway (AID 1346891); details: TRHR-HEK293 calcium fluorescence, agonist mode; series mostly up to 57.6 µM
Summary of the method: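 Readout was intracellular calcium fluorescence in TRHR-Hek293 cells. Cells were incubated 18 h, dye-loaded 2 h at 37 °C, and treated with compound in agonist mode.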

[16] = biological target: Estrogen receptor (Homo sapiens) (UniProt P03372); assay: qHTS assay to identify small molecule agonists of the estrogen receptor alpha (ER-alpha) signaling pathway in the presence of an antagonist (AID 1259383); details: VM7Luc4E2 cells, ERE-luciferase, +ICI-182,780, 22 h; series mostly up to 92.4 µM; further: nearly all actives have a fitted effect of over 15% in size; further: potency means the concentration at half of the fitted maximal effect; on activation: top concentration of the series differs between compounds
Summary of the method: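 Agonist-mode confirmation in the presence of the ER antagonist ICI-182,780 at 10.0nM final. Breast-derived VM7Luc4E2 reporter cells were exposed to compounds for 22hr, and ERE-driven luciferase was quantified by luminescence.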

[17] = qHTS assay to identify small molecule agonists of the estrogen receptor alpha (ER-alpha) signaling pathway in the presence of an antagonist - cell viability counter screen (AID 1259386; active means well fitted curve in the direction sought with a large enough effect in the repeat runs; an effect the other way counts as inactive or inconclusive;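 further: cells exposed to compounds for 22 h at 37 °C before the viability read; nearly all actives have a fitted effect of over 30% in size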); details: VM7Luc4E2 viability, CellTiter-Fluor fluorescence, 22 h; series mostly up to 92.4 µM
Summary of the method: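 Cytotoxicity was measured in parallel with the ERE-luciferase agonist screen, in the same wells. The cells were VM7Luc4E2, which endogenously express ER-alpha, and treatment was with compounds plus 10.0nM ICI-182,780 for 22hr.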

[18] = qHTS assay to identify small molecule antagonists of the progesterone receptor (PR) signaling pathway - cell viability counter screen (AID 1346798; active means well fitted curve in the direction sought with a large enough effect in the repeat runs; an effect the other way counts as inactive or inconclusive; further: nearly all actives have a fitted effect of over 50% in size; further: potency means the concentration at half of the fitted maximal effect); details: PR-UAS-bla HEK293T viability, CellTiter-Glo luminescence, 16 h; series mostly up to 92.4 µM
Summary of the method: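 In the same plates used for the beta-lactamase readout, cell viability of compound- and R5020-treated PR-UAS-bla HEK293T cells (16 hr, 37C) was assessed by CellTiter-Glo luminescence.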

[19] = biological target: Estrogen receptor beta (Homo sapiens) (UniProt Q92731); assay: qHTS assay to identify small molecule antagonists of the estrogen receptor beta (ER-beta) signaling pathway (AID 1259378; active means well fitted inhibition curve with a large enough effect in the signal ratio in the repeat runs, not every such curve was filed as active; the % refers to the signal ratio); details: ER-beta-UAS-bla HEK293T, beta-lactamase FRET ratio, 16 h; series mostly up to 92.4 µM
Summary of the method: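 ER-beta-UAS-bla HEK293T cells in 2% charcoal-stripped FBS medium treated with compound plus 1nM final 17-beta-estradiol for 16 hr at 37C. Beta-lactamase reporter read by FRET substrate fluorescence after 2 hours at room temperature.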

[20] = biological target: Androgen receptor (Homo sapiens) (UniProt P10275); assay: qHTS assay to identify small molecule agonists of the androgen receptor (AR) signaling pathway in the presence of an antagonist (AID 1259381); details: MDA-kb2 MMTV-luciferase, AR agonist + nilutamide, 16 h; series mostly up to 92.4 µM; further: nearly all actives have a fitted effect of over 15% in size
Summary of the method: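 Agonist-mode confirmation screen: human MDA-kb2 cells stably expressing luciferase under an MMTV promoter bearing AR and GR response elements, co-treated with 3.0uM nilutamide (final). Luminescence measured after 16hr compound incubation.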

Measured: Potency

Thyrotropin receptor (Homo sapiens), sequence (P16473 whole entry, looked up): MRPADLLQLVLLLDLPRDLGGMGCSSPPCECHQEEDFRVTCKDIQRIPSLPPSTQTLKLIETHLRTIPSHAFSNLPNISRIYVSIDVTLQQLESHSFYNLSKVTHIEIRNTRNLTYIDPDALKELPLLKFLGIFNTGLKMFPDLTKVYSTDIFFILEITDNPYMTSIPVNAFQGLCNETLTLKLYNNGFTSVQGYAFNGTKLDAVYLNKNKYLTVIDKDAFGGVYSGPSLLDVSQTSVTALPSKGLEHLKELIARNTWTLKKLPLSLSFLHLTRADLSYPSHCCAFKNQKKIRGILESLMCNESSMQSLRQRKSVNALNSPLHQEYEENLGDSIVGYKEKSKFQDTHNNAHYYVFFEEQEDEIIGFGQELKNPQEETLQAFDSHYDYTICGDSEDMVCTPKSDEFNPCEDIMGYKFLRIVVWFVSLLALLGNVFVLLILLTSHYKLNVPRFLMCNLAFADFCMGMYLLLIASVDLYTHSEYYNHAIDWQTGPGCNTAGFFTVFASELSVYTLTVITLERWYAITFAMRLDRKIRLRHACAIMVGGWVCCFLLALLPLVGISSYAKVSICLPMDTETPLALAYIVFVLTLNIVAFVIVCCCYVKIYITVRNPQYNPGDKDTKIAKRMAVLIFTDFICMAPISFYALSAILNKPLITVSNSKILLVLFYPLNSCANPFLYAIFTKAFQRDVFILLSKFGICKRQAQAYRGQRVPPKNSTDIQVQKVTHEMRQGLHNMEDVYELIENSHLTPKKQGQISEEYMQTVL
Thyrotropin-releasing hormone receptor (Homo sapiens), sequence (P34981 whole entry, looked up): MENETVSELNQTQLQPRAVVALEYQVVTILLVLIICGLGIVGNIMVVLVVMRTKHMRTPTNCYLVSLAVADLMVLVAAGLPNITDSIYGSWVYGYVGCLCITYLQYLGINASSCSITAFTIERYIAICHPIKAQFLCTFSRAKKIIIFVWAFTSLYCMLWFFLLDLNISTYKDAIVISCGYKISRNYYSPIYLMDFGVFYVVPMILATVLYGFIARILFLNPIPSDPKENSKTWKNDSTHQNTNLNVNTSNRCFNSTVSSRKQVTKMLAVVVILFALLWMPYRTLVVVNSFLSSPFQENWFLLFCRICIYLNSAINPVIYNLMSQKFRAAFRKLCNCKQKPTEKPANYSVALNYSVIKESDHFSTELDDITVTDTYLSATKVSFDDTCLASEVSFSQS
Estrogen receptor beta (Homo sapiens), sequence (Q92731 whole entry, looked up): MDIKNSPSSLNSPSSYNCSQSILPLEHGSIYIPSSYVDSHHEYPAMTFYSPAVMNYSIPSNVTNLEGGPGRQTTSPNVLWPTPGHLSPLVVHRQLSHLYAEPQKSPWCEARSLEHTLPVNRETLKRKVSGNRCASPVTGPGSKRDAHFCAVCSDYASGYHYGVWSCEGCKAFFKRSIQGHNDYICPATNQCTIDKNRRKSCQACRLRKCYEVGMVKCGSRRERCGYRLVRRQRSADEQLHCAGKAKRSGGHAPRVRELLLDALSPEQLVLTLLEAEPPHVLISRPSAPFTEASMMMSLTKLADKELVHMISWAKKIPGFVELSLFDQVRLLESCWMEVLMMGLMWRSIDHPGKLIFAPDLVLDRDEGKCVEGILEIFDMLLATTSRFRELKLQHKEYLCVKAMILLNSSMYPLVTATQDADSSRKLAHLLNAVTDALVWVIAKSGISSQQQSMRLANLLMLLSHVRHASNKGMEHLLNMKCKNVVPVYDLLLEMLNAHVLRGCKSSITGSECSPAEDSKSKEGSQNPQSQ
Progesterone receptor (Homo sapiens), sequence (P06401 whole entry, looked up): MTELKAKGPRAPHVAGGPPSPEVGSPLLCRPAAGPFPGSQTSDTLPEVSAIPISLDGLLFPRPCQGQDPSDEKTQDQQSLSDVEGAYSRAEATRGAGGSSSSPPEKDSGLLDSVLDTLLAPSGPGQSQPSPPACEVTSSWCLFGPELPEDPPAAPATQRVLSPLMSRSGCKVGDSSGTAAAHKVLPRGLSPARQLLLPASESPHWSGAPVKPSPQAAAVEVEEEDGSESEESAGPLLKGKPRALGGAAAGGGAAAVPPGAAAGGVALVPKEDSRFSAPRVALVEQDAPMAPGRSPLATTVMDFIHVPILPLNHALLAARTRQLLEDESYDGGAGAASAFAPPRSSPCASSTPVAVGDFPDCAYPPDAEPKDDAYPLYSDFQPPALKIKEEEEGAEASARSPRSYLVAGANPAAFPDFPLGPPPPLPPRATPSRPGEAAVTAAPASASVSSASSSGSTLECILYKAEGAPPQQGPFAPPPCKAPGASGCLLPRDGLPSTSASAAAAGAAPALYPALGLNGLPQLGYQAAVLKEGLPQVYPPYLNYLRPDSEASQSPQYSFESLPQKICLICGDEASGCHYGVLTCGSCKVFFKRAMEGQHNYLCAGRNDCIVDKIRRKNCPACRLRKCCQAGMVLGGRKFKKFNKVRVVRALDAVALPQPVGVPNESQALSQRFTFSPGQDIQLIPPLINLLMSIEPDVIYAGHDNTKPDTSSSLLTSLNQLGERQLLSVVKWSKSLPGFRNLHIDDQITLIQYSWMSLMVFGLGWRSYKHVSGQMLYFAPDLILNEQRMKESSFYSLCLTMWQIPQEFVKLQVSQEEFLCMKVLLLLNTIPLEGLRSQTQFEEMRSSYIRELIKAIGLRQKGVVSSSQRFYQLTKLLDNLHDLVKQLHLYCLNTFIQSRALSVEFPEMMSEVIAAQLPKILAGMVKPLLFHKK
Androgen receptor (Homo sapiens), sequence (P10275 whole entry, looked up): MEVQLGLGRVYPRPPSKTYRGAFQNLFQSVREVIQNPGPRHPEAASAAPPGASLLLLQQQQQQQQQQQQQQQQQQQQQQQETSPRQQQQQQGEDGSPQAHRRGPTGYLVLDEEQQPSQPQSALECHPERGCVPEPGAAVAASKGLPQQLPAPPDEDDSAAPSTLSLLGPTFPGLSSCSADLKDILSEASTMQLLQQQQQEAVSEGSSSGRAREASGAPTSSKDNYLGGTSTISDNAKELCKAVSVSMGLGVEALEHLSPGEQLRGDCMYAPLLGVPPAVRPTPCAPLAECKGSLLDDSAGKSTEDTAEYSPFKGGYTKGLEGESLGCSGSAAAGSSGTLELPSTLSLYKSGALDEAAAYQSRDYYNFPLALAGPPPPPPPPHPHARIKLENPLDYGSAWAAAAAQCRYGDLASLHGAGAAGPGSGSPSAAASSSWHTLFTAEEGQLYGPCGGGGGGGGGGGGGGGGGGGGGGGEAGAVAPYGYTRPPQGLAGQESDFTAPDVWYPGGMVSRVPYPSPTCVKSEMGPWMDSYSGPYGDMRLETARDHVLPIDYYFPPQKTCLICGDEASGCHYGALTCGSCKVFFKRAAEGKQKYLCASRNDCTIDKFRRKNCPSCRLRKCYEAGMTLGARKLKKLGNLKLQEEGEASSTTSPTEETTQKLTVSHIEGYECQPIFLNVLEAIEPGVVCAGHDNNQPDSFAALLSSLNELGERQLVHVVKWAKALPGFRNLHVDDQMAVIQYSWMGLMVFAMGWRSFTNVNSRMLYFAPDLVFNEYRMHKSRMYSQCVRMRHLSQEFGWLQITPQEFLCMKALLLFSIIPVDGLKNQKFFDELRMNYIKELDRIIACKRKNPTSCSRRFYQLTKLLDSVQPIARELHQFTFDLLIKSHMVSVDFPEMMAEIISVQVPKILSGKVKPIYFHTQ
Estrogen receptor (Homo sapiens), sequence (P03372 whole entry, looked up): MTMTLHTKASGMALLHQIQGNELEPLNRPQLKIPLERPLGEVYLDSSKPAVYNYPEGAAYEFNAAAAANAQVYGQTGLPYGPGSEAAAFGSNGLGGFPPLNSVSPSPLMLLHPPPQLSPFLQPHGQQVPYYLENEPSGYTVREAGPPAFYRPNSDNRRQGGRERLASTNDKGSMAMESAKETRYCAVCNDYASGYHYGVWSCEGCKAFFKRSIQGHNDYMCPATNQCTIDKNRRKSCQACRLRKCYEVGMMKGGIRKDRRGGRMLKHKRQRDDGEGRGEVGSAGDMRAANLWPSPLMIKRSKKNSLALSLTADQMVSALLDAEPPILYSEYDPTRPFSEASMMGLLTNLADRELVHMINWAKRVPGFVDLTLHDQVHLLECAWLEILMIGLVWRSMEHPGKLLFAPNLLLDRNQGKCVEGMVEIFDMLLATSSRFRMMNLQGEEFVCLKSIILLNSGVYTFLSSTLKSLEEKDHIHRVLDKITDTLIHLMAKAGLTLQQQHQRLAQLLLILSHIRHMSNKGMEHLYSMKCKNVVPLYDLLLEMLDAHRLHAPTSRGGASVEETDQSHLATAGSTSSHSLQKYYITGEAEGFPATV

CC(C)NCC(O)c1ccc([N+](=O)[O-])cc1 (stereo not drawn)
not listed: [16] | [17] | [18] | [19] | [20]
inactive: all other assays above

CS(=O)(=O)c1ccc(C(=O)C2C(=O)CCCC2=O)c(Cl)c1COCC(F)(F)F
not listed: [2] | [19] | [20]
inactive: all other assays above

CN(C)CCN(C)C
active: [8] 27.2 µM
not listed: [2] | [10] | [11] | [20]
inactive: all other assays above

COc1cccc([C@@]2(O)CCCC[C@@H]2CN(C)C)c1
not listed: [2] | [7] | [14] | [15] | [18] | [19]
inactive: all other assays above

C=C(Cl)CCl
not listed: [18] | [19] | [20]
inactive: all other assays above

CNC(=O)Oc1ccccc1C(C)C
not listed: [2] | [11] | [14] | [15] | [19]
inactive: all other assays above

CCOC(=O)Nc1cccc(OC(=O)Nc2ccccc2)c1
active: [16] 12.2 µM
not listed: [2] | [7] | [10] | [12] | [20]
inactive: all other assays above

COc1ccc2c(C(=O)c3ccc(Cl)cc3)c(C)n(CC(=O)O)c2c1
not listed: [6] | [7] | [16] | [19] | [20]
inactive: all other assays above

COc1cc(CC(C)N)cc(OC)c1OC (stereo not drawn)
not listed: [7] | [18] | [19] | [20]
inactive: all other assays above

O=c1[nH]c2ccccc2n1C1CCNCC1
not listed: [2] | [18] | [19]
inactive: all other assays above

COP(=O)(O)OC
not listed: [2] | [17] | [18] | [19]
inactive: all other assays above

BrCc1ccc(Br)cc1
not listed: [2] | [9] | [17] | [18] | [19]
inactive: all other assays above

ClCOCCl
not listed: [2] | [14] | [15] | [20]
inactive: all other assays above

CCCOc1nn(C(=O)NS(=O)(=O)c2ccccc2C(=O)OC)c(=O)n1C
not listed: [2] | [11] | [14] | [15] | [16] | [18] | [19]
inactive: all other assays above

O=C(O)C(F)(F)C(F)(F)C(F)(F)C(F)(F)C(F)(F)C(F)(F)F
active: [4] 54.5 µM | [18] 48.6 µM | [10] 27.3 µM
not listed: [5] | [8] | [16] | [19] | [20]
inactive: all other assays above

C[C@H](N)C(=O)c1ccccc1
not listed: [19]
inactive: all other assays above

O=CCCl
not listed: [2] | [4] | [11] | [20]
inactive: all other assays above

CCOP(=S)(OCC)SCCl
not listed: [2] | [7] | [18] | [19]
inactive: all other assays above
